Experimental findings from PubChem BioAssay AID628 (Vanderbilt High Throughput Screening Facility, 2007) are described below.

The campaign covered roughly 64,000 compounds. About 2,200 (3.4%) were called active.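 How the source made its calls: active means calcium fluorescence response, raw or row-and-column corrected B-score, differing from the plate sample mean either way at a set confidence level, mostly lower; inactive means the rest.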 The full list was thinned out, with actives kept by preference.

In the assay the target is Muscarinic acetylcholine receptor M1 (Rattus norvegicus) (UniProt P08482). As to the kind of experiment: blocks the rat M1 muscarinic receptor response to acetylcholine (AID 628). Conditions: CHO-M1 cells, Fluo-4 calcium, ACh EC80 antagonist mode; at 10 µM; hits give low values.
Chain of Muscarinic acetylcholine receptor M1 (Rattus norvegicus) (P08482 whole entry, looked up): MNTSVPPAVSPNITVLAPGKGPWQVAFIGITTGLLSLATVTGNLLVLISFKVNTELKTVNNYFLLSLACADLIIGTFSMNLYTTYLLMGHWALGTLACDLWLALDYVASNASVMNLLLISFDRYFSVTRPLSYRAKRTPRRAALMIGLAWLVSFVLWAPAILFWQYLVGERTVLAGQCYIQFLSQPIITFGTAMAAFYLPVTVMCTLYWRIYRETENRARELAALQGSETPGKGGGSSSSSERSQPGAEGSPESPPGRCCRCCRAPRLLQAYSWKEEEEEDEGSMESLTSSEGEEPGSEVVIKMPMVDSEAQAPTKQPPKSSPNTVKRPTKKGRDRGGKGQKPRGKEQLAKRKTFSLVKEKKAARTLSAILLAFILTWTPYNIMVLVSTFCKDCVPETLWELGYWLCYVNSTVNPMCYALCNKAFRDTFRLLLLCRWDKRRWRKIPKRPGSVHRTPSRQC
Regarding `COC(=O)Cc1cc(=O)n(-c2nc3ccccc3s2)[nH]1`, the B-score was 0.181 (inactive).
The value for `O=C(Nc1cccnc1)c1noc2c1CCCCC2` was 2.01 (active); that for `COCCCNC(=O)Cn1cc(C(=O)C2CC2)c2ccccc21` was 1.18 (inactive); that for `CC1CCc2c(sc3c2C2=NS(=O)(=O)CCN2C=N3)C1` (stereo not given) was -0.133 (inactive).
The value for `Cc1cc(C)cc(NC(=O)C2CCN(c3nc(C)cc(C)n3)CC2)c1` was 0.673 (inactive).
In the case of `COc1cc(C(=O)Nc2oc(-c3ccccc3)c(-c3ccccc3)c2C#N)cc(OC)c1OC`, the B-score is -0.934 (inactive).
The same measure for `O=c1ccc2cc(S(=O)(=O)N3CCN(c4ccccc4)CC3)ccc2o1`: 3.23 (active).
Consider `Cc1cc(C)c(C#N)c(SCc2[nH]nc3c2C(c2ccccc2)C(C#N)=C(N)O3)n1` (stereo not given), for which the B-score is 0.363 (inactive).
Regarding `CCOC(=O)N1CCN(S(=O)(=O)c2cc(Br)cc3c2N(C(=O)C2CC2)CC3)CC1`, the B-score was -2.88 (active).
The same measure for `CCC(C)(C)n1nnnc1C(c1cccs1)N1CCN(Cc2ccccc2)CC1` (stereo not given): 0.103 (inactive); for `COc1cccc(-c2cc3nc4c(c(N5CCC6(CC5)OCCO6)n3n2)CCCC4)c1`: -0.0679 (inactive).
The same measure for `CCCc1[nH]nc2c1C(c1c(C)nn(-c3ccccc3)c1Cl)C(C#N)=C(N)O2` (stereo not given): -0.557 (inactive); for `Cc1ccc(NC(=O)C2CC(c3ccc(F)cc3)=NO2)cc1` (stereo not given): 0.326 (inactive).
The same measure for `CCOc1cc(C)c(Cl)cc1S(=O)(=O)n1nnc2ccccc21`: 0.583 (inactive).
On to `Cc1cccc2cc(CN(Cc3ccc4c(c3)OCO4)Cc3nnnn3C3CCCC3)c(=O)[nH]c12`, for which the B-score is -0.601 (inactive).
Consider `COc1cc(C2C(C#N)=C(C)NC3=C2C(=O)CC(C)(C)C3)ccc1O` (stereo not given), for which the B-score is 0.109 (inactive).
For the compound `c1ccc(-c2nnc3n2NC(c2ccc4c(c2)OCO4)S3)cc1` (stereo not given), the B-score is -0.212 (inactive).
As for `c1ccc(-n2ncc(-c3nn[nH]n3)n2)cc1`, the B-score is 2.54 (inactive).
The same measure for `COC(=O)C1(S(=O)(=O)C2(C(=O)OC)CCCC2)CCCC1`: -0.00987 (inactive); for `Cc1cc(NCc2ccco2)n2c(nc3ccccc32)c1C#N`: 0.838 (inactive).
In the case of `COc1ccc(CCn2c(=N)c(C(=O)NCc3ccco3)cc3c(=O)n4cccc(C)c4nc32)cc1`, the B-score is -2.38 (active).
Take `COc1ccccc1NC(=O)C1=C(C)Nc2nnnn2C1c1cccc(Br)c1` (stereo not given): the B-score was 0.285 (inactive).
Take `COc1ccc(CCNC(=O)CCn2c(=O)oc3ccccc32)cc1OC`: the B-score is 0.0532 (inactive).
The same measure for `O=C(c1cnn2ccccc12)N1CCc2ccccc21`: -0.297 (inactive); for `CN(C)CCNC(=O)C(C(=O)c1ccccc1)n1ccccc1=O` (stereo not given): 0.0113 (inactive).
As for `O=C(NCCc1ccc(Cl)cc1)C1CC(=O)N(C2CCCCC2)C1` (stereo not given), the B-score was -0.27 (inactive).
The value for `COc1ccc2oc(=O)c(C(=O)N3CCN(c4ccccc4F)CC3)cc2c1` was 0.203 (inactive); that for `CCOC(=O)N1CCN(C(=O)C2CCN(c3ncnc4c3sc3cccc(F)c34)CC2)CC1` was -6.68 (active); that for `Cn1c(=O)c(=O)n(C)c2cc(S(=O)(=O)NCCc3ccccc3)ccc21` was 0.991 (inactive).
For `CC1CCC(NS(=O)(=O)c2ccc3c(c2)n(C)c(=O)c(=O)n3C)CC1` (stereo not given), the B-score was -0.853 (inactive).
The value for `Cn1c(=O)[nH]c(=O)c2c1nc(N1CCN(CCO)CC1)n2CCSc1nc2ccccc2s1` was -0.514 (inactive); that for `Cc1ccc(-c2noc(CCC(=O)Nc3ccccc3N3CCN(C)CC3)n2)cc1` was -3.17 (active).
The value for `CCC1C(C#N)=C(SC)NC2=C1C(=O)CC(C)(C)C2` (stereo not given) was -0.0322 (inactive); that for `COc1ccc(-c2nnn(Cc3nc(N)nc(N4CCCCC4)n3)n2)cc1` was -1.19 (active).
`Cc1ccc(C(c2sc3nc(C)nn3c2O)N2CCN(c3ccccc3)CC2)cc1` (stereo not given): the B-score is 0.39 (inactive).
`Cc1ccc(NC(=O)CN(C)S(=O)(=O)c2cnc[nH]2)cc1C`: the B-score was 0.0747 (inactive).
The value for `CCOc1ccccc1NC(=O)C1CCC(CNc2c(N3CCOCC3)c(=O)c2=O)CC1` (stereo not given) was 0.744 (inactive); that for `O=C(NCCCNC(=O)NC1CCCCC1)NC1CCCCC1` was 0.589 (inactive).
Regarding `CN(C)[C@@H]1C(=O)C(C(N)=O)=C(O)[C@@]2(O)C(=O)C3=C(O)c4c(O)ccc(Cl)c4[C@@H](O)[C@H]3C[C@@H]12`, the B-score was -15.3 (active).
The value for `CC(=O)NCC(=O)N(C)C(C(=O)Nc1ccc2c(c1)OCCO2)c1ccccc1` (stereo not given) was 0.158 (inactive); that for `Cc1cc2cc(CN(Cc3cccs3)Cc3nnnn3CC3CCCO3)c(=O)[nH]c2cc1C` (stereo not given) was -0.714 (inactive).
The same measure for `Cc1cccn2c(=O)c3cc(C#N)c(=NC(=O)c4cccnc4)n(CC4CCCO4)c3nc12` (stereo not given): -1.9 (active).
The value for `CCS(=O)(=O)n1nc(-c2ccc(OC)cc2)nc1SC` was 0.364 (inactive).
For the compound `O=C(CCCn1c(=O)[nH]c2cc(Cl)ccc2c1=O)NCCN1CCN(c2ccccc2)CC1`, the B-score was 12.4 (active).
Regarding `CCC(=O)c1ccc(OCC(O)CN2CCN(c3cccc(C(F)(F)F)c3)CC2)cc1` (stereo not given), the B-score is -3.03 (active).
The value for `CC(C)(C)n1nnc(CCc2nnn(C(C)(C)C)n2)n1` was 0.866 (inactive).
On to `CCCN1CCN(C(=O)Cn2ncc3ccccc32)CC1`, for which the B-score is -0.673 (inactive).
The value for `N=c1c2c3c(sc2ncn1N)CCCCC3` was 1.08 (inactive); that for `CCOC(=O)C1CCCN(C(=O)C2CCN(c3nnc(-n4cccc4)s3)CC2)C1` (stereo not given) was -0.147 (inactive); that for `COC(=O)c1ccc(C2C3=C(Nc4nnnn42)c2ccccc2OC3)cc1` (stereo not given) was -2.33 (active).
The value for `Cc1ccccc1N1C(=O)C2ON(c3ccccc3)C(c3ccncc3)C2C1=O` (stereo not given) was -0.292 (inactive).
The value for `CCS(=O)(=O)N1CCC(C(=O)N2CCN(c3ccccc3)CC2)CC1` was -0.14 (inactive); that for `CC1CN(Cc2nc3c(c(=O)n(C)c(=O)n3C)n2Cc2cccc(Cl)c2)CC(C)O1` (stereo not given) was 1.23 (inactive); that for `COC(=O)c1ccc(NC(=O)C(C)N2C(=O)c3ccccc3C2=O)cc1` (stereo not given) was 0.608 (inactive).
As for `Cc1ccsc1C(=O)OCC(=O)c1cc(C)n(CC2CCCO2)c1C` (stereo not given), the B-score was -0.425 (inactive).
The same measure for `CCc1ccccc1N(CC(=O)NCCSCc1ccco1)S(C)(=O)=O`: 0.00624 (inactive).
The value for `N#CC(C(=O)c1ccc(S(=O)(=O)N2CCCCCC2)cc1)c1nc2ccccc2[nH]1` (stereo not given) was -4.04 (active).
The value for `CC(C)c1nnc(NC(=O)C2CCCN2S(=O)(=O)c2ccc(Cl)cc2)s1` (stereo not given) was 0.566 (inactive).
As to `CCCCOc1ccc(C(C)(O)CCN2CCOCC2)cc1` (stereo not given), the B-score was -1.77 (active).
The same measure for `COc1cccc(NC(=O)Cn2cnc3sc(C)c(S(=O)(=O)N4CCN(C)CC4)c3c2=O)c1`: 0.144 (inactive).
